# The whole screen tested about 48,000 compounds, of which about 13,000 (27%) showed an effect of 50% or more. This is one part of the list.
# Tested on: Wolbachia pipientis
# Experiment: Anti-Wolbachia Cell-Based Screen
# Assay type: functional
# Parameters: scale not given: in the data most compounds retested in dose-response had high values
# Conditions: 5 µM
row,SMILES,Percent Effect [%]
1,Cc1cc(CN2CCCC2)cc(Oc2ccc3c(c2)CC(CN)O3)c1 (stereo unspecified),4.792
2,Cc1cnn(CC(=O)N2CCCN(c3ncccc3C#N)CC2)c1,99.25
3,CCn1c(C)nnc1CN(C)C1CCN(CCCOC)C1 (stereo unspecified),0.6511
4,Cn1cc(C(=O)N[C@H]2CN(Cc3nccs3)[C@@H]3CCCO[C@H]23)cn1.O=C(O)C(F)(F)F,-3.983
5,COc1ccc(Oc2cncc(C3CCCN3C(C)=O)n2)cc1 (stereo unspecified),-16.34
6,CN(Cc1nc(C(F)(F)F)cs1)C(=O)CCc1ccccn1,104.8
7,Cc1ccc(C(=O)N2CCCC(CNS(=O)(=O)C(C)C)C2)cc1 (stereo unspecified),-19.42
8,COC[C@@]12CC[C@@H](N3CCOCC3)C[C@H]1CCN(c1nc(CO)cs1)C2,-10.66
9,CC(=O)Nc1sc2c(c1C(=O)O)CCc1ccccc1-2,112.1
10,COCc1nc2ncc3c(=O)n(-c4cccc(OC)c4)ccc3n2n1,97.73
11,CN(c1ncccc1CNS(=O)(=O)N1CCOCC1)C1CCCCC1,1.985
12,COc1ccc(CNCC(C)Oc2ccccn2)cc1Br.Cl (stereo unspecified),9.774
13,Cc1cccc(N2CCN(CCNC(=O)C(C)n3cncn3)CC2)c1 (stereo unspecified),8.571
14,Cc1csc(CN2CCn3c(COc4cccnc4)cnc3C2C)n1.O=C(O)C(F)(F)F.O=C(O)C(F)(F)F (stereo unspecified),106.1
15,O=C(C1CC1)N1C[C@H]2CCCN(S(=O)(=O)c3cccc(F)c3)[C@H]2C1,149
16,CC(NCc1ccncc1)c1cc(F)ccc1N1CCN(C)CC1 (stereo unspecified),-0.924
17,COCCCNc1nccc(-c2c[nH][nH]c2=O)n1,1.466
18,CC(C(=O)N1CCCN(c2ccc(C#N)cc2)CC1)n1ccnc1 (stereo unspecified),-8.735
19,CNC(=O)COC1COC2(CCN(Cc3ccncc3F)CC2)C1.O=C(O)C(F)(F)F (stereo unspecified),109.2
20,CO[C@@H]1CCN(C(=O)Cc2cccc(F)c2)[C@H]1Cc1cccnc1.O=C(O)C(F)(F)F,114.6
21,N#Cc1cccc(NC(=O)N2CCCC(N3CCCC3=O)C2)c1 (stereo unspecified),-2.402
22,CCCSCC(=O)N1CCCC(c2nccn2Cc2ccncc2)C1 (stereo unspecified),15.91
23,COC(=O)N1CCc2ccccc2C1C(=O)NCC(F)(F)F (stereo unspecified),5.157
24,CC(=O)c1cccc(OC(C)C(=O)Nc2cnn(CCN(C)C)c2)c1 (stereo unspecified),-1.957

row,SMILES,Percent Effect [%]
1,O=C(NCc1ccco1)c1cccc(CN2CCCC2CO)c1 (stereo unspecified),-23.86
2,CN(C)CCn1ccc2cc(NC(=O)NCc3ccon3)ccc21,-4.037
3,CN1CC(NC(=O)CCCc2cc(Cl)sc2Cl)CCC1=O (stereo unspecified),-9.281
4,COc1cccc(-c2noc(CN3CCOCC3C)n2)c1 (stereo unspecified),120.5
5,CCc1nc(C)cn1C(=O)Nc1ccccc1,107.6
6,CNc1cc2c(nn1)CCN(C(=O)c1ccccc1-n1cccn1)C2,88.38
7,CNC(=O)CN1CCC(c2cc(OC)cc(OC)c2)C1 (stereo unspecified),8.564
8,O=C(NC[C@H]1OC[C@@H](NC2CCC(F)(F)CC2)[C@@H]1O)C1CCCC1,8.921
9,CCC1=NN2C(=N)/C(=C/c3cccc(Cl)c3)C(=O)N=C2S1,3.278
10,Cc1nc(CN)cc(N2CCC(O)(c3ccc(Cl)cc3)CC2)n1,-14.21
11,COc1cc(OC)c(CNC(=O)NCc2ccc(C#N)cc2)c(OC)c1,1.359
12,COc1cccc(NC(=O)NCC(O)c2ccc(F)cc2F)c1 (stereo unspecified),109.6
13,Cc1ccc(-c2ccc(C(=O)NCCS(N)(=O)=O)c(F)c2)cc1,17.06
14,CCNC(=O)N(C)CCCc1n[nH]c(N)c1C#N,-6.653
15,Cn1cc(C[C@H]2[C@H](N3CCOCC3)CCN2c2ncc(F)cn2)cn1.O=C(O)C(F)(F)F,-13.6
16,CC(=O)NC1CCCN(c2ccc(C#N)cc2C(F)(F)F)C1 (stereo unspecified),47.21
17,O=c1n(Cc2ccccc2F)nc2ncccn12,224.5
18,COCC(=O)N1CCC(c2noc3nc(C)cc(C(F)(F)F)c23)CC1,-9.714
19,CCOc1ccc(NC2CCN(C)C2=O)cn1 (stereo unspecified),-24.45
20,Cc1noc(C2CCCN(C(=O)c3ccc(Br)o3)C2)n1 (stereo unspecified),-1.818
21,O=C(c1cc(C2CC2)[nH]n1)N1CCCN(c2nccs2)CC1,-25.45
22,Clc1ccc(OCCNC2(c3ccc(Br)cc3)CCOCC2)cc1,18.48
23,CN(C)C(=O)CNC(=O)c1nc2c(s1)CCCN2Cc1ccccc1,-13.23
24,CC(C)OCCCN(Cc1cnn(C)c1)Cc1ccccn1.O=C(O)CC(O)(CC(=O)O)C(=O)O,84.46

row,SMILES,Percent Effect [%]
1,CSc1ncc(C(=O)N2C[C@H]3CC[C@@H]2CN(c2ncccn2)C3)cn1,-34.6
2,CC(C)Oc1cccc(CNC(=O)NC(C)(C(=O)O)c2ccco2)c1 (stereo unspecified),1.863
3,CN1CCC2(CCCN(c3nccc(C(F)(F)F)n3)C2)CC1.O=C(O)C(F)(F)F,-32.78
4,COCCN1CCC(CNC(=O)Nc2ccc(F)c(Cl)c2)C1 (stereo unspecified),-3.47
5,Cc1nc2ccccc2nc1CN1CCCCC1Cn1cccn1 (stereo unspecified),-6.205
6,Cc1cc(C2CCCN(Cc3ncc(C)o3)C2)n[nH]1 (stereo unspecified),-4.273
7,CC(NC(=O)NCCNc1cccc(F)c1C#N)c1cccs1 (stereo unspecified),10.58
8,Cc1ncsc1C(=O)N(C)Cc1cccc(Cl)c1,-11.93
9,c1ccc2oc(CN3CCCCC3Cn3cncn3)nc2c1 (stereo unspecified),109.3
10,Cn1ccnc1C(=O)N[C@@H]1CN(Cc2cccs2)[C@@H]2CCCO[C@@H]21.O=C(O)C(F)(F)F,-0.1124
11,CCn1nc(C)cc1C(=O)NCc1noc(C(C)(C)C)n1,104.1
12,Cc1noc([C@H]2C[C@@H]3CCN(C(=O)c4cccn4C)C[C@H]3O2)n1,59.05
13,CCOc1cccc(COC(=O)c2cscn2)n1,-4.907
14,CCn1ccnc1CNCC1CCCN1c1cc(NC)ncn1 (stereo unspecified),-2.475
15,CS(=O)(=O)N1C[C@@H]2CC[C@H](C1)N(Cc1ccc3nsnc3c1)C2,5.437
16,CC(C)OCCC(=O)N(C)c1ccc(F)c(Cl)c1,3.103
17,Cc1oncc1C(=O)N1CC[C@H]2[C@H](CO[C@@H]2CNS(C)(=O)=O)C1,-5.011
18,Cc1ccc(-c2nnc(C3CCCN3S(=O)(=O)c3cnn(C)c3C)o2)s1 (stereo unspecified),112
19,O=C1N(CCO)CCCC12CCN(Cc1noc(C3CCCC3)n1)C2 (stereo unspecified),-14.7
20,CCN(c1ccc(C(=O)N2CCCC2)cc1)S(=O)(=O)CC,-7.72
21,Cc1cc(S(=O)(=O)N2CC[C@@H](O)C2)c(Cl)cc1F,1.456
22,Cc1ccc(C(=O)N2CCCS2(=O)=O)cc1Cl,-5.646
23,CN1CC2(CCN(C(=O)c3ccc4c(=O)n(C)cnc4c3)CC2)CC1=O,-1.826
